Measurements: PubChem BioAssay AID651812 (National Center for Advancing Translational Sciences (NCATS), 2012)
The campaign covered roughly 2,100 compounds. About 650 (31%) were called active. About 16% were inconclusive and are not listed. Calls come from the whole dose curve; as a rule, active = well fitted inhibition curve with a large enough effect; inconclusive = small, poorly fitted or top-dose-only effect; inactive = flat fitted curve, though single readings scatter. This is one part of the list. A call without a number means that no potency is given here.

test: qHTS for inhibitors of Vif-A3G interactions: Cherry picks; settings: HeLa A3G-eYFP + Vif (tagged APOBEC3G with the HIV-1 protein that degrades it), 24 h; Potency: eYFP fluorescence increase; series mostly up to 36.9 µM; note: nearly all actives have a fitted effect of over 80% in size
Procedure, shortened: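 Cherry-picked compounds tested at several concentrations on A3G-eYFP/Vif HeLa cells for 24 hours; loss of Vif-driven degradation read as eYFP fluorescence by cytometric plate imaging, 488 nm excitation, 500-530 nm emission.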
Potency is the fitted concentration of half-maximal effect.

Row | Compound | Potency
1 | c1ccc2c(-c3nc4ccccc4[nH]3)cccc2c1 | inactive
2 | CCCCn1c(N)c(N(CC(C)C)C(=O)Cc2ccc(S(=O)(=O)N3CCOCC3)s2)c(=O)[nH]c1=O | 18.4 µM (active)
3 | Cc1cc([N+](=O)[O-])ccc1-c1ccc(/C=N/NC(=O)c2ccc(Br)o2)o1 | 16.4 µM (active)
4 | COc1ccc2c(c1)c(C(=O)N/N=C/c1ccc(Cl)cc1)c(C)n2C | inactive
5 | COc1ccc(NC(=O)C2(C)Cc3c(-c4cccc(NC(C)=O)c4)ccnc3O2)cc1 (stereo not drawn) | inactive
6 | CC[n+]1c(/C=C/Nc2ccccc2)oc2ccccc21 | 14.6 µM (active)
7 | CCOC(=O)Nc1ccc2c3c(cccc13)-c1ccccc1-2 | inactive
8 | CN(/N=C/c1ccc(-c2ccc([N+](=O)[O-])cc2)o1)c1ccccc1 | 1.64 µM (active)
9 | CN(C)CCNc1ccc2ncn3c4ccc(O)cc4c(=O)c1c23 | 20.6 µM (active)
10 | CCOC(=O)Nc1ccc2nc(-c3cscn3)[nH]c2c1 | inactive
11 | COc1ccc2nc(NC(=O)c3ccc([N+](=O)[O-])o3)sc2c1 | inactive
12 | COc1cccc(C(=O)Nc2ncc3c(n2)CC(c2ccc(OC)cc2OC)CC3=O)c1 (stereo not drawn) | inactive
13 | Cc1ccc2nccc(/C=C/c3ccc(N(C)C)cc3)c2c1 | 16.4 µM (active)
14 | COc1ccccc1N1CCN(c2ncnc3c2oc2ccccc23)CC1 | inactive
15 | Cc1ccc(NC(=O)/C=C/c2ccc([N+](=O)[O-])s2)cc1 | 7.31 µM (active)
16 | Cc1ccc(S(=O)(=O)CCSc2nc(C)cc(C(F)(F)F)c2C#N)cc1 | 14 µM (active)
17 | S=C(NN=Cc1ccccn1)Nc1ccccn1 | inactive
18 | O=C(CSc1nc(-c2ccco2)cc(C(F)(F)F)n1)Nc1cccnc1 | inactive
19 | CCN(CC(=O)NCc1ccc(F)cc1)C(=O)/C=C/c1ccc(OC)c(S(=O)(=O)NC(C)C)c1 | inactive
20 | CCOc1ccc(N(C)c2ccc(/C=C3/SC(=S)NC3=O)cc2)cc1 | 17.7 µM (active)
21 | Cc1nc(NC(=O)/C=C/c2ccco2)sc1C | inactive
22 | CCOCCC(=O)Nc1ccc2c(c1)c(=O)n(C)n2C/C=C/c1ccccc1 | inactive
23 | N#Cc1c(-c2ccc(F)cc2)c(-c2ccc(F)cc2)nn(CCO)c1=O | 12.5 µM (active)

Row | Compound | Potency
24 | Cc1cc(NC(=O)CSc2nc(-c3cccs3)nc3ccccc23)no1 | inactive
25 | Cc1ccc(-c2nc(C=Nc3ccc(O)cc3)c(O)o2)cc1 | inactive
26 | COc1cc(OC)c(C2Nc3cccc4cccc(c34)N2)c(OC)c1 | inactive
27 | Oc1ccc(C=NNC(=S)Nc2ccc(F)cc2)c(O)c1 | inactive
28 | CCOc1cc(/C=C/C(=O)c2ccc(OC)c(CN3CCOCC3)c2)cc(Br)c1O | 18.4 µM (active)
29 | Cc1ccc(NC(=O)Cc2ccc(-n3cccc3)cc2)c(C)c1 | inactive
30 | Cc1ccc(-c2cc(NC=O)c3ncc(-c4cnn(C)c4)n3c2)cc1 | inactive
31 | COc1cc(Cn2c3ccc(NC(=O)CCc4ccccc4)cc3c(=O)n2C)ccc1F | inactive
32 | CCCCOc1nc2ccccc2nc1NS(=O)(=O)c1ccc(F)cc1 | inactive
33 | CCn1c2ccccc2c2cc(NC(=O)CNCc3ccccc3OC)ccc21 | inactive
34 | CCN(CC)c1ccc2cc(-c3nnc(-c4ccccc4)o3)c(=O)oc2c1 | 0.627 µM (active)
35 | Oc1ccccc1-c1nc(NCc2ccccc2)c2ccccc2n1 | 20.6 µM (active)
36 | O=C1[C@@H]2[C@@H](CN3CN(c4ccccc4)N=C(c4ccccc4)[C@@]23c2ccccc2)C(=O)N1c1ccccc1 | inactive
37 | Cc1ccc(Nc2nc(Cl)c(C=O)s2)cc1Cl | 16.4 µM (active)
38 | O=c1oc2cc(O)ccc2cc1-c1nc(-c2ccc(Cl)c(Cl)c2)cs1 | 1.84 µM (active)
39 | CCOC(=O)C(C)Oc1cccc2c(=O)n(CC(=O)NCc3ccco3)ccc12 (stereo not drawn) | inactive
40 | Cc1cc(/C=C2\NC(=S)N(C)C2=O)ccc1N1CCCC1 | 8.86 µM (active)
41 | CN(C)c1ccc(/C=C/c2ccnc3c(Cl)ccc(Cl)c23)cc1 | 9.2 µM (active)
42 | NC(=O)c1ccc(NC(=O)C#Cc2ccccc2)cc1 | inactive
43 | Cc1ccc(C2=NN(C(=O)c3cccs3)C(c3ccccc3O)C2)cc1 (stereo not drawn) | inactive
44 | CCC(=C/c1sc2ccc3ccccc3c2[n+]1C)/C=C1\Sc2ccc3ccccc3c2N1C | inactive
45 | O=c1[nH]c(-c2cccnc2)nc2sc(-c3ccccc3)cc12 | inactive
46 | COc1cc(OC)c(OC)cc1/C=C1\Oc2cc(OCC(=O)N3Cc4ccccc4C[C@H]3C(=O)O)ccc2C1=O | 4.11 µM (active)

Row | Compound | Potency
47 | COc1ccc(NC(=O)c2sc3nc4c(cc3c2N)CN(Cc2ccccc2)CC4)c(OC)c1 | 18.4 µM (active)
48 | COc1cccc(Nc2nc(Nc3ccc(Cl)c(C(=O)O)c3)nc(C)c2[N+](=O)[O-])c1 | inactive
49 | COCCNC(=S)NN=C1CCCCCC1 | inactive
50 | CN(C)c1ccc(/C=C2\SC(=S)N(Nc3ncc(C(F)(F)F)cc3Cl)C2=O)cc1 | 3.66 µM (active)
51 | COc1ccc2[nH]c3c(c2c1)CCNC3c1ccc([N+](=O)[O-])o1 (stereo not drawn) | 18.4 µM (active)
52 | O=C(C[n+]1cccc2cc(Cl)ccc21)c1ccc(I)cc1 | 20.6 µM (active)
53 | CN(C)C=Nc1c(Br)cc(Br)c2nonc12 | 9.2 µM (active)
54 | C=CCN1C(=O)/C(=C2/Sc3ccc(OC)cc3N2CC)SC1=S | 14.6 µM (active)
55 | Cc1ccc2nc(C)c(C(=O)NN=C3CCCCCC3)n2c1 | inactive
56 | CCCCOc1ccc(/C=C/C2=CC(C)(C)NC(=S)N2)cc1OCC | inactive
57 | Cc1ccc2c(/C=C/c3c[nH]c4ccccc34)ccnc2c1C | 3.26 µM (active)
58 | COc1ccc(Nc2nc(C)nc3sc4c(c23)CCC4)cc1O | inactive
59 | Cc1cc(-c2nc(C)c(C(=O)NN)s2)no1 | inactive
60 | C/C(=N\Nc1nc(C)cc(-c2ccccc2)n1)c1ccc(F)cc1 | inactive
61 | COCCCNC(=S)N/N=C/c1cccc(OC)c1O | inactive
62 | O=c1c(O)c(-c2cccs2)oc2ccccc12 | 2.59 µM (active)
63 | COC(=O)c1ccc(Nc2c([N+](=O)[O-])ccc3nonc23)cc1 | 20.6 µM (active)
64 | COc1ccc(OC)c(Nc2nc(-c3ccncc3)nc3ccccc23)c1 | inactive
65 | Cc1cccc(N2CCN(C(=O)c3ccncc3)CC2)c1C | inactive
66 | Cc1[nH]c2ccccc2c1/C=C/c1ccnc2ccccc12 | inactive
67 | COc1ccc(/C=C2/CSC/C(=C/c3ccc(OC)c(OC)c3)C2=O)cc1OC | inactive
68 | CCOc1ccc(-c2cc(C(F)(F)F)c(C#N)c(SCC(=O)Nc3ccccc3)n2)cc1 | 18.4 µM (active)
